Bioassay records (PubChem)
PostGolgi yeast – phenotypic screen on post-Golgi transport, primary screen | post-Golgi transport phenotypic cell assay | inhibition, % at 10 µM | 98,000 compounds, 0.9% hits | AID 739, 2007;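 also: yeast cells grown in 1536-well plates; yeast grown about 18 h at 30C before absorbance read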
CYP2C19 act – human CYP2C19 activators, primary screen, biochemical, luminescence; Cytochrome P450 2C19 (Homo sapiens), P33261; AID 1025, 2008; activation factor at 5 µM; recombinant CYP2C19, luciferin-H EGE luminescence; active compounds read high; 0 = fully inhibited enzyme, 1 = untreated enzyme; 96,000 tested, under 10 active;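 active = activation factor of at least 2 at 5 µM in the primary screen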;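 also: 0 = wells with 2.5 mM tranylcypromine and 1 = vehicle-only wells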
Target sequence (P33261 whole entry, looked up): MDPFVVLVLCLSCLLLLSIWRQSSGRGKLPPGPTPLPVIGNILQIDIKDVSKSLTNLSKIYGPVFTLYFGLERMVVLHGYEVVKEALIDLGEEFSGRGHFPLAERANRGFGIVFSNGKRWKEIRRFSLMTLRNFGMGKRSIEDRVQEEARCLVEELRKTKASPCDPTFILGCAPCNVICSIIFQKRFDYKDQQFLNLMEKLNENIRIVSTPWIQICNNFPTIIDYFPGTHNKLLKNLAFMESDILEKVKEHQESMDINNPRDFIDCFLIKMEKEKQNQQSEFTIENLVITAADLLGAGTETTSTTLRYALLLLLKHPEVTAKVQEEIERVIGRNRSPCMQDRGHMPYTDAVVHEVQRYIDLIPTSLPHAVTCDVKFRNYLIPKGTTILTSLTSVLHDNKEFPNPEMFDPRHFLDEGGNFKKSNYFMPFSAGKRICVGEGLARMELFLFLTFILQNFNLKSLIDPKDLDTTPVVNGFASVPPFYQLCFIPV
PostGolgi ctrl – growth inhibition of yeast control strain, primary screen, counter-screen for post-Golgi transport modulator project; efflux-deficient yeast background strain, growth absorbance A615, 16 h; inhibition, % at 10 µM; 98,000 compounds, 5% hits
CYP2C19 inhib – blockers of cytochrome P450 2C19 activity – biochemical, luminescence, ADME assay, primary screen; 96,000 compounds, 21% hits; inhibition, % at 5 µM; CYP2C19 Supersomes, luciferin-H EGE luminescence, 30 min; AID 778, 2007; P33261;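 active = CYP2C19 inhibition above a set limit at 5 µM in the primary screen, cut at about 50% in these data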;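 also: plate controls were negative control wells for no effect and 2.5 mM tranylcypromine positive control for full effect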
CYP2C9 inhib – blockers of cytochrome P450 2C9 activity – biochemical, luminescence, ADME assay, primary screen; inhibition, % at 5 µM; P11712; 96,000 compounds, 20% hits; CYP2C9 Supersomes, luciferin-H conversion;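 active = blocking of liver enzyme CYP2C9 beyond about 50% at 5 µM, limit read from the data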
CYP2C9 act – human CYP2C9 activators, primary screen, biochemical, luminescence; Cytochrome P450 2C9 (Homo sapiens), P11712; recombinant CYP2C9, luciferin-H conversion; active compounds read high; factor 1 = untreated enzyme, 0 = blocked; activation factor at 5 µM; 96,000 compounds, 1.4% hits;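 active = activation factor of 2 or more for CYP2C9 at a 5 µM dose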;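 also: 0 = sulfaphenazole-blocked wells and 1 = vehicle-only wells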
The depositor's hits bear a star; nt = no result given. Not all results are given here. Rule as the data show it, unless noted: active = inhibition above about 30%; inactive = the rest.

SMILES	PostGolgi yeast	CYP2C19 act	PostGolgi ctrl	CYP2C19 inhib	CYP2C9 inhib	CYP2C9 act
CCOC(=O)c1cc2cc(CC(=O)c3ccc(OCC)cc3O)ccc2o1	-9	0.3	11	69*	54*	0.5
CSc1ccc(Cl)c(C(=O)NCc2ccco2)c1	0	0.7	5	35	-12	1.1
CCOc1ccc(NC(=O)CSc2nc3c(c(=O)n2C)SC(C)C3)cc1 (centres undefined)	2	0.9	1	11	47	0.5
COc1cccc(C2C(C(C)=O)=C(O)C(=O)N2CCc2c[nH]c3ccccc23)c1 (centres undefined)	-7	1	12	-4	70*	0.3
O=C(O)CC1SC(=Nc2cccc(C(F)(F)F)c2)NC1=O (centres undefined)	-7	1	8	-1	-11	1.1
Cc1cc(C)n2ncc(C(=O)NCCc3ccccc3)c2n1	13	0.9	6	15	1	1
COc1ccccc1C(=O)NCCC(=O)N1CC(=O)Nc2ccccc21	0	1.2	-6	-17	-97	2*
CN(C)c1cc(-c2ccccc2)nc(N)n1	-8	0.7	-5	32	14	0.9
COc1c(Cl)cc(Cl)cc1CNCCNCCO	1	1.1	-1	-7	7	0.9
O=C1C=C(NCc2ccc(Cl)cc2)CC(c2ccco2)C1 (centres undefined)	-8	0.1	5	93*	60*	0.4
COc1cccc(Nc2nc(-c3sc(NC(=O)c4ccco4)nc3C)cs2)c1	-8	0.5	12	47	72*	0.3
Cc1ccccc1C(=O)Nc1cccc(NC(=O)Cn2cnc3c(=O)n(C)c(=O)n(C)c32)c1	-6	0.9	1	6	59*	0.4
CC(C)C(=O)NC(=S)NCC(=O)c1ccccc1	0	0.8	-2	17	21	0.8
CC(C)c1ccc(C2C(C#N)=C(N)N3C(=C2C#N)Sc2ccccc23)cc1 (centres undefined)	-18	0.3	4	67*	21	0.8
O=C(NN=C1C2CC3CC(C2)CC1C3)c1cc(Cl)ccc1O	0	nt	-1	nt	nt	nt
Cc1cccc(NS(=O)(=O)c2ccc(C3CCCCC3)cc2)n1	-2	0.8	27	15	21	0.8
O=C(c1ccccc1)c1ccc(N2CCOCC2)c(F)c1	-11	0.3	10	67*	9	0.9
Cc1cc2ccccc2n1CCNC(=O)C(C)C	-2	0.5	4	50*	8	0.9
CCC(C(=O)Nc1nccs1)(C(F)(F)F)C(F)(F)F	-3	0.9	22	6	78*	0.2
COc1ccccc1N/C(=N/c1nc(C)cc(C)n1)NC(C)=O	8	1.1	9	-10	-5	1.1
COc1cc(OC)cc(C(=O)NC(=S)Nc2cccnc2)c1	-4	0.2	15	76*	78*	0.2
Cc1ccc(OCC(=O)N/N=C/c2cn[nH]c2-c2ccc(Cl)c(Cl)c2)cc1	-5	0.9	8	14	52*	0.5
Cc1ccc(/C=C/c2ccc(=O)n(Cc3ccccc3Cl)n2)cc1	-5	1	42*	0	39	0.6
CCSC1=C(C#N)C(c2ccc(C)s2)CC(=O)N1 (centres undefined)	nt	0.3	nt	69*	52*	0.5
c1ccc(OCc2nn3c(Cn4nnc5ccccc54)nnc3s2)cc1	2	0.8	27	25	8	0.9
SMILES	PostGolgi yeast	CYP2C19 act	PostGolgi ctrl	CYP2C19 inhib	CYP2C9 inhib	CYP2C9 act
CC(NS(=O)(=O)c1ccccc1)C(=O)Nc1nccs1 (centres undefined)	3	nt	8	nt	nt	nt
O=C1NC(=S)N/C1=C/c1ccc(-c2c(Br)cc([N+](=O)[O-])cc2Br)o1	-4	1	14	3	0	1
O=C(CSc1nnc(-c2ccccc2)o1)c1ccc2c(c1)OCCO2	-6	0.9	14	11	15	0.9
S=C(Nc1ccccc1)N1CCN(C2CCCCC2)CC1	-1	0.5	-1	48	16	0.8
CCOC(=O)C1CCCN(CC(=O)NC2CC2)C1 (centres undefined)	nt	1	nt	-1	-4	1
Fc1cccc(F)c1CN1CCN(c2ncccn2)CC1	10	0.2	10	79*	43	0.6
O=C(c1cccc(F)c1)N1CCN(S(=O)(=O)c2ccc(C(F)(F)F)cc2)CC1	12	0.8	7	25	4	1
CCOc1cc(/C=N/NC(=O)CN2CCOCC2)ccc1OCc1ccc(Cl)cc1	13	0.7	4	26	43	0.6
COc1ccc2c(=O)c(N3C(=O)c4ccccc4C3=O)coc2c1	3	1	3	2	7	0.9
CCOC(=O)C1=C(c2ccccc2)Nc2ncnn2C1c1cc(OC)ccc1OC (centres undefined)	-2	0.7	5	33	39	0.6
CO/N=C/NC(=O)c1c(OC)ccnc1Oc1cccc(C(F)(F)F)c1	7	0.4	13	58*	9	0.9
CCOC(=O)c1csc(NC(=O)CSc2nnnn2-c2ccc(OCC)cc2)n1	-2	1	10	-4	-14	1.1
CCc1nc2ccccc2[nH]1	-6	0.8	12	21	-7	1.1
O=c1cc(Cl)[nH]c(=O)n1CCNc1ncc(C(F)(F)F)cc1Cl	-20	0.3	2	68*	100*	0
O=C(c1cc2c(ccc3ccccc32)oc1=O)N1CCN(CCO)CC1	4	nt	5	nt	nt	nt
Cc1nnc(SCC(=O)Nc2ccc(S(=O)(=O)N3CCCC3)cc2)n1N	2	1.1	7	-10	5	1
COc1ccc(C(=O)N2CCN(C(=O)c3ccco3)CC2)cc1OC	11	1.1	-2	-14	-15	1.2
O=C(CSc1nc(-c2ccccc2)cc(C(F)(F)F)n1)NCCN1CCOCC1	22	0.6	-2	38	27	0.7
COc1ccc(OC)c(NC(=O)CN(c2ccc(OC)c(Cl)c2)S(C)(=O)=O)c1	3	0.6	15	39	63*	0.4
CCOC(=O)c1c(NC(=O)CN2CCOCC2)sc2c1CCCC2	nt	0	nt	99*	100*	0
COc1ccccc1NC(=O)Cn1c(=O)sc2ccccc21	2	0.6	10	39	-1	1
